# Reference: ChEMBL document CHEMBL3433997, “St. Jude Leishmania screening dataset” (2016)
# Key:
# Type in all cases: functional
# [1] = molecular target: Solute carrier family 2, facilitated glucose transporter member 1 (Homo sapiens) (UniProt P11166); assay: ST_JUDE_LEISH: Cytotoxicity at 2uM final concentration against transgenic Leishmania Mexicana promastigotes LmGLUT1 that are glucose transport deficient and complemented with the human glucose transporter GLUT1. Activity is measured by DNA content using SYBR green in vitro
# Sequence of Solute carrier family 2, facilitated glucose transporter member 1 (Homo sapiens) (P11166 whole entry): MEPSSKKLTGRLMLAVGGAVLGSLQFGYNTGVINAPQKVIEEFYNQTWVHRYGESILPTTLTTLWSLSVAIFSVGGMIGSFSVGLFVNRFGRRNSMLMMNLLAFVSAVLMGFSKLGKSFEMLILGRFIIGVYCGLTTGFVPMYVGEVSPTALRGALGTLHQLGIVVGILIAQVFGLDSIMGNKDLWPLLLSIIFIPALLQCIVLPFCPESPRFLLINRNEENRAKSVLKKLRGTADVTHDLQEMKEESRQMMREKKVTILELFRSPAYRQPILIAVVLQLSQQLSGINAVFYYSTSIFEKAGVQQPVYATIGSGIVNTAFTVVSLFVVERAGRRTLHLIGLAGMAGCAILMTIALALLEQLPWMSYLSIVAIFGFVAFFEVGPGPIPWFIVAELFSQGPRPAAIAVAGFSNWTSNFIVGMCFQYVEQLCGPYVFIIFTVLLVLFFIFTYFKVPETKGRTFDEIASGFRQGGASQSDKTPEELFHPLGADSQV
# [2] = molecular target: Hexose transporter 1 (Plasmodium falciparum) (UniProt O97467); assay: ST_JUDE_LEISH: Cytotoxicity at 2uM final concentration against transgenic Leishmania Mexicana promastigotes LmPfHT that are glucose transport deficient and complemented with the Plasmodium falciparum hexose transporter. Activity is measured by DNA content using SYBR green in vitro
# [3] = molecular target: Glucose transporter (Leishmania mexicana) (UniProt O61059); assay: ST_JUDE_LEISH: Cytotoxicity at 2uM final concentration against transgenic Leishmania Mexicana promastigotes LmGT2 that are glucose transport deficient and complemented with the L. Mexicana glucose transporter 2. Activity is measured by DNA content using SYBR green in vitro
Structure (SMILES),inhibition [1],inhibition [2],inhibition [3]
Cc1cccc(C(=O)Nc2ccnc(N(C)CCCN(C)Cc3cccc(C#N)c3)c2)c1,5.76%,4.86%,2.02%
CN(C1CCC(NC(=O)/C=C/c2ccccc2)CC1)C1CC2(CCN(C(=O)OC(C)(C)C)CC2)c2ccccc21 (stereo unspecified),9.97%,5.58%,6.01%
N#Cc1ccc2c(c1)CCN(CCC1CCC(NC(=O)/C=C/c3c[nH]c4c(Br)cccc34)CC1)CC2 (stereo unspecified),16.5%,15.6%,6.85%
COc1ccc2cc(-c3nc(-c4c(Cl)cccc4Cl)[nH]c3-c3ccnc(NCCCN4CCN(C)CC4)c3)ccc2c1,-1.11%,-1.01%,-5.14%
Cc1ccc(N2C(=O)C3C(C2=O)C2(c4ccccc4)C(=O)C3(c3ccccc3)C(c3ccccc3)=C2c2ccccc2)cc1 (stereo unspecified),0.73%,0.67%,-1.83%
Cc1cc(C)cc(NC(=S)NCCCCN2CCN(c3cccc(Cl)c3)CC2)c1,-0.5%,-1.31%,-4.65%
N[C@@H](CCNCc1ccc(-c2cccnc2)cc1)Cc1ccc(F)c(F)c1,0.43%,0.41%,0.4%
CCOC(=O)c1c(C)n(-c2ccc(Cl)cc2)c2ccc(OC(=O)C=Cc3ccccc3)cc12,2.75%,5.54%,5.18%
CC(C)CCN1CCCN(Cc2ccc(C(=O)Nc3ccc(C(C)(C)C)cc3)cc2)CC1,2.66%,1.37%,1.41%
O=C(NCc1ccc(F)cc1)Nc1cccc(-c2ccc(-c3nc4cc(F)ccc4[nH]3)cc2)c1,6.43%,7.78%,7.37%
COc1ccc(-c2cnc3[nH]cc(-c4ccncc4)c3c2)cc1OC,68.3%,72.8%,65.3%
CC1CCCCC1N(C)C1CCN(CCCNC(=O)C=Cc2ccccc2Cl)CC1 (stereo unspecified),-0.22%,-0.24%,-0.58%
COc1ccc2nccc([C@@H](O)CN3CCC(NCc4cc5ccccc5nc4O)CC3)c2c1,1.8%,1.94%,2%
Cc1cc(N2CCN(C)CC2)nc2ccc(NC(=O)Cc3cccc(C(F)(F)F)c3)cc12,2.34%,1.8%,5.56%
COc1cc(Nc2nccc(-c3c(-c4cccc(NC(=O)c5c(F)cccc5F)c4)nn4ccccc34)n2)cc(OC)c1OC,20.8%,24.9%,8.03%
CCCCCCN1CCC(NCc2ccc(Cl)cc2)CC1,7.59%,7.61%,4.28%
CCN(CC)C(=O)C(=O)c1c[nH]c2ccc(Cl)cc12,3.24%,0.07%,0.85%
Nc1nc(Nc2ccc(Cl)cc2)nc2ccccc12,14%,12.4%,6.83%
COc1cccc2cc(C(=O)N[C@@H](CC(C)C)C(=O)N[C@H](C=NNC(=O)OC(C)(C)C)Cc3ccccc3)oc12,7.26%,6.28%,4.09%
O=C(NC1CCCCN(Cc2ccccc2O)C1)c1cccc(Cl)c1 (stereo unspecified),1.27%,1.65%,-1.89%
CCc1ccc(NC(=O)c2ccc(CN3CCCN(Cc4cccc(O)c4)CC3)cc2)cc1,-0.63%,-1.78%,2.57%
Cc1ccc(Nc2nccc(NCC(O)c3ccc(C(F)(F)F)cc3)n2)cc1 (stereo unspecified),10%,6.26%,3.67%
CNC(=O)Cc1ccc(C(=O)Nc2cccc(-c3csc(-c4nc5ccccc5[nH]4)c3)c2)cc1,-2.64%,-0.06%,1.68%
O=C(N[C@@H](Cc1ccccc1)[C@H](O)CNC1CCCCC1)c1cc(C2CCCC2)cc(N2CCCC2=O)c1,-1.39%,-1.21%,-3.12%

Structure (SMILES),inhibition [1],inhibition [2],inhibition [3]
Cc1cc(=NN=CC=Cc2ccccc2)c2cc(F)ccc2[nH]1,0.37%,0.85%,0.04%
Cn1cccc1CCNCc1ccc(-c2cccc(-c3nc4ccccc4[nH]3)c2)cc1,3.79%,3.07%,2.55%
CC12CCC(CN(CC(O)Cn3c4ccccc4c4cc(I)ccc43)C1)C2(C)C (stereo unspecified),2.02%,2.5%,0.07%
N#Cc1cccc(NC(=O)NC2CCN(CCCCCNC(=O)/C=C/c3ccc(Cl)c(Cl)c3)CC2)c1,4.68%,5.86%,8.54%
COc1ccc(CCN(C)CCOc2ccc(NC(=O)c3cccc4c(=O)c5cc(SC)ccc5[nH]c34)cc2)cc1OC,9.29%,8.61%,6.56%
COc1ccc2c(=NN=Cc3ccc(F)cc3)cc(C)[nH]c2c1,12.2%,11%,11.6%
CCOC(=O)c1cnc2c(C(F)(F)F)cccc2c1Nc1ccc(O)cc1,10.8%,8.44%,9.59%
CC(C)NCc1cccc(-c2ccc(NS(=O)(=O)c3cccc4cccnc34)cc2)c1,13.8%,8.78%,-2.82%
CC(C)(C)c1ccc(CN2CCC(CNC(=O)c3cc(-c4cccc(Cl)c4)cs3)C2)cc1 (stereo unspecified),16.7%,3.66%,1.5%
COc1cc(C(=O)NC2CC(C)(C)NC(C)(C)C2)ccc1-c1cc2cc(Cl)c(Cl)cc2[nH]1,1.69%,-0.26%,2.02%
O=C(C=Cc1ccc(Cl)c(Cl)c1)NCCCCCN1CCC(CCCNS(=O)(=O)c2cccc(C(F)(F)F)c2)CC1,0.51%,-1.72%,2.46%
CC(Oc1ccc(Cl)cc1)C(=O)NCCC1CCN(CCCCCNC(=O)/C=C/c2ccc(Cl)c(Cl)c2)CC1 (stereo unspecified),2.73%,1.37%,0.04%
CN1CCN(Cc2ccc(-c3ccc4c(Nc5ccc(F)cc5Cl)ccnc4c3)o2)CC1,0.53%,0.83%,1.39%
O=C(/C=C/c1ccc(Cl)c(Cl)c1)NCCCCCN1CCC(c2c[nH]c3ccc(O)cc23)CC1,2.16%,1.31%,1.25%
COC(=O)c1sc(-c2ccc(Cl)cc2)cc1N(CCCN1CCC(N2CCCCC2)CC1)S(=O)(=O)c1ccc(C)cc1,23.5%,11.2%,9.1%
CCOc1cc(Cc2cnc(N)nc2N)cc(OCC)c1-n1cccc1,5.67%,5.64%,1.36%
CCCCCn1c(Sc2ccc(C#N)c([N+](=O)[O-])c2)nnc1-c1ccc(OC)cc1,9.26%,6%,4.8%
Cc1ccccc1CNc1ccc2nc(N)nc(N)c2c1,1.01%,2.12%,-0.21%
CC1(C)NC(N)=NC(=N)N1OCCCO,-0.7%,-0.74%,-1.67%
COc1cc(N)cc2sc(N)nc12,-1.04%,0.54%,0.08%
FC(F)(F)COc1c(CCNCCCCNCCc2ccc3ccccc3c2OCC(F)(F)F)ccc2ccccc12,105%,103%,108%
CC(C)(C)N1CCC(N(Cc2ccc(-c3ccc(C(F)(F)F)cc3)cc2)C(=O)Cn2c(CCc3cccc(F)c3F)cc(=O)c3ccccc32)CC1,1.29%,0.14%,1.02%
CSc1ccc(C=CC(=O)NC(=O)c2ccccc2O)cc1,1.32%,2.44%,1.41%
Cc1cccc(-c2cc3cc(Nc4ccnc5cc(-c6nccs6)ccc45)ccc3[nH]2)c1,1.71%,-0.37%,1.12%

Structure (SMILES),inhibition [1],inhibition [2],inhibition [3]
O=C(Nc1ccc(-c2csc3nccn23)cc1)c1ccc(Cl)cc1,5.5%,4.05%,-0.28%
Cc1cc(Nc2ccc(C)c(Cl)c2)n2nc(C(F)(F)F)nc2n1,6.65%,2.47%,1.18%
CCN1CCN(c2cc(C)c3cc(NC(=O)c4cccc(OC)c4)ccc3n2)CC1,15.2%,15.3%,13.7%
CCc1nc(N)nc(N)c1-c1ccc(C(C)C)cc1,2.65%,2.31%,2.86%
O=c1cc(NCCCNCc2[nH]c3cc(Cl)ccc3c2Cl)[nH]c2ccccc12,5.19%,3.33%,4.15%
Cc1ccc(Nc2nnc(SCC(=O)Nc3ccc(CN4CCCC4)cc3)s2)cc1,0.83%,-0.59%,0.85%
O=C(NCCc1ccccc1)N(Cc1ccccc1-c1cccc(CNC2CCCC2)c1)C1CCN(Cc2ccccc2)CC1,8.2%,4.49%,6.22%
O=C(Nc1ccc(N2CCC(Nc3ccccn3)CC2)cc1)c1cnc(Cl)c(Cl)c1,18%,10.4%,4.85%
N#Cc1ccc2c(c1)CN(C1CCC(NC(=O)/C=C/c3cc(C(F)(F)F)cc(C(F)(F)F)c3)CC1)CCC2 (stereo unspecified),1.63%,1.36%,0.57%
CN(CCCCNC(=O)c1ccc(-c2ccccc2)cc1)C1CCc2c(O)cccc2C1 (stereo unspecified),2.79%,2.13%,1.18%
COc1ccc(NC(=O)Nc2ccc(-c3cccc(-c4nc5cccc(C)c5[nH]4)c3)cc2)cc1,-1.37%,-1.2%,-0.2%
CC(C)C(=O)NC(Nc1ccc([N+](=O)[O-])cc1)C(Cl)(Cl)Cl (stereo unspecified),3.83%,3.53%,1.48%
COc1ccccc1C1CC(c2ccccc2)=NN1C(=O)c1ccccc1 (stereo unspecified),-3.13%,-0.25%,-0.28%
COc1cc2nc(NCC3CCN(C(=O)c4ccc(-c5ccc(C(=O)N(C)C)cc5C)cc4)CC3)nc(N)c2cc1OC,10.9%,9.71%,7.15%
CN(C)CCN(C)Cc1ccc(-c2ccc(NC(=O)c3ccc(Cl)cc3)cc2)cc1,21.2%,11.3%,7.17%
O=C(n1c(-c2cc3ccccc3n2C(=O)C(F)(F)F)cc2ccccc21)C(F)(F)F,4.6%,1.94%,-0.64%
Cc1cccc2nc(-c3cccc(-c4ccc(NC(=O)CCc5c[nH]cn5)cc4)c3)[nH]c12,7.76%,9.49%,8.27%
Cc1cc(=NN=Cc2ccccc2Cl)c2cc(F)ccc2[nH]1,3.99%,2.95%,2.23%
CCn1c2ccccc2c2cc(C=NN=c3cc(C)[nH]c4ccccc34)ccc21,4.76%,6%,0.19%
Cc1ccc(CN2CCCN(Cc3cccc(NC(=O)c4ccc(-c5ccccc5)cc4)c3)CC2)cc1C,3.45%,2.98%,2.82%
Cc1nnsc1C(=O)Nc1cccc(-c2ccc(-c3nc4ccccc4[nH]3)cc2)c1,7.04%,9.93%,4.11%
CN1CCCc2cc(NC(=O)c3cc(-c4ccc(Cl)cc4)cs3)ccc2C1,2.24%,0.77%,1.79%
O=C(NCCN1CCC(NC(=O)c2ccc(-c3ccccn3)s2)CC1)c1ccc(Cl)c(Cl)c1,3.53%,4.02%,4.43%
COc1cccc(NC(=O)Nc2cc(-c3ccc4[nH]ncc4c3)cc3c2CNC3=O)c1,2.19%,2.02%,1.68%
